# Bioassay records (PubChem BioAssay)
# BAZ2B block = inhibitors of human BAZ2B bromodomain | Q9UIF8 | AlphaScreen BAZ2B-H3K14Ac peptide displacement | Potency, µM (top dose mostly 114 µM), most hits filed as inhibitors | 360,000 tested, 4.4% active | AID 504333; further: nearly all actives have a fitted effect of over 60% in size
#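 In this displacement format the biotinylated H3(5-23) peptide acetylated at Lys14 serves as ligand at 50 nM, with BAZ2B at 50 nM in PBS pH 7.4 containing 0.01% Tween-20. Donor and acceptor beads are 10 ug/mL final.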
# HP1b chromo inh = blocks HP1-beta chromodomain binding to methylated histone tails | AlphaScreen HP1-beta / biotin-H3K9me3 peptide binding | Potency, µM (titrated, usually from 114 µM), usual class: inhibitors | 390,000 tested, 0.56% active | AID 540317; further: nearly all actives have a fitted effect of over 70% in size
# Target sequence (P83916 whole entry, looked up): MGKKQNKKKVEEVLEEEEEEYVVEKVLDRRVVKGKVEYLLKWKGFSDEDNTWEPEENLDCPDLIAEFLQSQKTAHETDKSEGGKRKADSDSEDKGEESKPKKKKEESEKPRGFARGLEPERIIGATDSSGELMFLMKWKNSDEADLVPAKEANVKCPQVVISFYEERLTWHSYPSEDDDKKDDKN
#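 Compound inhibition of the preformed complex between 50 nM HP1-beta and 50 nM biotinylated H3K9me3 peptide was read by AlphaScreen. Buffer was PBS pH 7.4 with 0.01% Tween-20. Incubations ran 30 min at room temperature, with 10 ug/mL donor/acceptor beads.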
# JMJD2A Tudor = blocks the human JMJD2A Tudor domain; AID 504339; 390,000 tested, 4.4% active; Potency, µM (series often up to 114 µM), usual class: inhibitors; AlphaScreen JMJD2A-Tudor / H3K4me3 peptide binding; O75164; further: nearly all actives have a fitted effect of over 50% in size
# G9a block = blocks human histone lysine methyltransferase G9a. Q96KQ7. G9a H3K9 monomethylation, AlphaScreen, 2 h. Potency, µM (series often up to 102 µM), usual class: inhibitors. 350,000 tested, 8.8% active. AID 504332; further: nearly all actives have a fitted effect of over 75% in size
#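 Step 1: enzyme (final 20 nM) with compound, 15 min RT. Step 2: substrate peptide 500 nM and SAM 20 uM, 2 h RT. Step 3: anti-H3K9me1 antibody and AlphaScreen beads, 10 min, then plate read.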
# VDR inhibitor = blocks the human vitamin D receptor; P11473; VDR-SRC2-3 peptide fluorescence polarization, 2 h; Potency, µM, usual class: inhibitors; 400,000 tested, 0.93% active; AID 504847
# Target sequence (P11473 whole entry, looked up): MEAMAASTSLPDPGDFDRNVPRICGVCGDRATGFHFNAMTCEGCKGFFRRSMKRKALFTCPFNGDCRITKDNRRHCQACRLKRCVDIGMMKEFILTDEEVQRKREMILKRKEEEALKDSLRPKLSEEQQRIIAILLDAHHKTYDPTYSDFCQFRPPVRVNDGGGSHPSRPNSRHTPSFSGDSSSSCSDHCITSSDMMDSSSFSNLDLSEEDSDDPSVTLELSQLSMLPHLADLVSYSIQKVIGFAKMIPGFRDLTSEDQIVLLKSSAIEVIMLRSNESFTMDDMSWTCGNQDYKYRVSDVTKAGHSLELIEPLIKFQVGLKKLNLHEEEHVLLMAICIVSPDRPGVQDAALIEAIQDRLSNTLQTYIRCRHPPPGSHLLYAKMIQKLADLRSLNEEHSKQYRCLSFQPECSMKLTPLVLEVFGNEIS
#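 The screen uses fluorescence polarization to detect compounds that interfere with recruitment of the SRC2-3 coactivator peptide to VDR; plates are read after 2 h at room temperature.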
# PLK1 PBD inh = PLK1 (human) polo-box domain binding inhibition. Plk1 PBD binding of FITC phosphopeptide, fluorescence polarization. 360,000 tested, 2.8% active. Potency, µM, usual class: inhibitors. AID 720504; further: series mostly up to about 57 µM; nearly all actives have a fitted effect of over 65% in size
# Numbers stand for hits; 0 = inactive; ? = inconclusive; - = not tested or not shown; ! = a repeat was not active; [ ] = dose if it differs, or a comment. The list is not random: actives were taken first. Their share in the collection is about 11%. The call rests on the fitted dose curve; in most records, active means well fitted curve in the direction sought with a large enough effect; inconclusive means small, poorly fitted or top-dose-only effect, or another doubt; inactive means no such curve, though single readings can be large; an effect the other way counts as inactive or inconclusive.
SMILES,BAZ2B block,HP1b chromo inh,JMJD2A Tudor,G9a block,VDR inhibitor,PLK1 PBD inh
COc1ccc(C2C=C(c3ccc(C)c(C)c3)Nc3ncnn32)c(OC)c1OC (stereo not given),0,0,0,50.1µM,0,0
S=c1[nH]nc(COc2ccccc2)n1/N=C/c1ccccc1Cl,0,0,56.2µM,2.24µM,0,26.7µM
OCc1ccccc1OCCCN1CCC(Cc2ccccc2)CC1,?,?,22µM,35µM,0,0
COc1ccc(Cl)cc1NC(=O)Cn1c(=O)n(CCC(=O)NCc2ccc3c(c2)OCO3)c(=O)c2ccccc21,0,0,0,0,0,-
O=C(CSc1nnc2c3ccccc3c3ccccc3c2n1)Nc1ccccc1F,56µM,0,0,-,0,0
CCCCN=C1NN=C(c2cccc([N+](=O)[O-])c2)CS1,?,0,0,11.2µM,?,0
COC(=O)c1cn(NC(=O)c2ccc(OC)c(OC)c2)c(=O)c2ccccc12,0,0,0,0,0,0
Cc1cc(C)cc(NC(=O)Cn2nnc(C(=O)Nc3cc(C)cc(C)c3)c2N)c1,-,0,0,0,0,-
COc1ccc(Cn2ccc3nc(C)c(C(=O)N4CCN(c5cc(C)ccc5C)CC4)cc3c2=O)cc1,?,0,0,0,0,-
O=C(CSc1nnc(Cc2ccc3c(c2)OCO3)n1C1CCCCC1)NC1CCCC1,0,0,0,0,0,0
O=C(NNc1c(Cl)cccc1Cl)c1cccs1,0,0,?,11µM,0,0
COC(=O)CNC(=O)c1cccc(-c2ccc(OC)cc2)c1,0,0,0,0,0,0
O=C(Cn1cc(S(=O)(=O)N2CCN(c3ccccc3F)CC2)c2ccccc2c1=O)Nc1cccc(C(F)(F)F)c1,0,0,0,0,0,-
N#CCCn1c(=O)c(-c2ccccc2)nc2cnc(Oc3ccccc3)nc21,-,-,-,0[12.7 µM],0,-
COC(=O)c1cc(Nc2cc(C)c3c(O)cccc3n2)cc(C(=O)OC)c1,0,0,0,0,0,0
COc1ccccc1CNc1nc2nc(C)c(Cl)c(C)n2n1,0,0,0,0,0,-
CC(C)N(C(=O)COC(=O)c1cncc(Br)c1)C(C)C,0,0,?,0,?,21µM
CCO[C@H]1OC(C(=O)N2CCN(C)CC2)=C[C@@H](C)[C@@H]1CCCO,0,0,0,0[12.7 µM],0,0
O=C(N/N=C/c1ccco1)c1cc(-c2ccc(Cl)s2)[nH]n1,0,0,0,0,0,0
CC(C)(C)OC(=O)NCCc1n[nH]c(=S)o1,0,0,?,-,0,0
CC(=O)[C@@H]1[C@@H]2C(=O)N(C3CCCCC3)C(=O)[C@@H]2C2c3ccccc3C=CN21 (stereo not given in full),?,-,-,0[0.501 µM],-,-
CCCNC(=O)CN1C(=O)c2cccnc2Sc2ccccc21,0,?,0,0,0,-
Cc1cc(C)c2c(N)c(C(=O)NCc3ccco3)sc2n1,0,0,0,10µM,0,0
CNc1cccc2c1C(=O)c1ccccc1C2=O,3.16µM,8.91µM,2.82µM,8.91µM,0,0
Cc1cccc(NC(=O)CO/N=C/c2ccc3c(c2)OCO3)c1,0,0,0,0,0,0
SMILES,BAZ2B block,HP1b chromo inh,JMJD2A Tudor,G9a block,VDR inhibitor,PLK1 PBD inh
CCOC(=O)[C@H]1[C@H]2COc3ccc(Cl)cc3[C@@H]2N2C(=O)c3cc(F)c(F)cc3NC(=O)[C@@]12C,0,0,0,0[2.33 µM],0,0
O=C(O)[C@@H]1C[C@H](C(=O)O)N1,-,0,0,11.9µM!,0,-
Cc1ccc(CNC(=O)C2(C)CCN2C(=O)Cc2ccc(C(C)(C)C)cc2)cc1 (stereo not given),-,-,-,-,-,0
CN1CCc2ccc3c4c2[C@]1(C)Cc1cccc(c1-4)OCO3,-,-,0,-,-,-
Cn1sc(=O)n(Cc2ccccc2)c1=O,-,-,-,-,5.01µM,-
OC(COC(c1ccccc1)c1ccccc1)CN1CCc2ccccc2C1 (stereo not given),0,0,0,0,0,0
O=C(c1ccc(=O)oc1)N1CCCc2ccccc21,44.7µM,0,50.1µM,?,0,?
C#CCOCCOCCOCCNc1nc(N2CCN(C(=O)[C@H](CCCCN)n3cc(CN)nn3)CC2)nc(N2CCN(C(=O)[C@H](CCCCN)n3cc([C@@H](N)[C@H](C)CC)nn3)CC2)n1,-,0,0,-,0,0
O=C(O)c1ccc(N2CCCCC2)cc1O,0,0,0,-,0,0
O=C(NCc1ccco1)C12CN(Cc3ccccc3)CC1C(c1cccc([N+](=O)[O-])c1)=NO2 (stereo not given),?,0,?,44.7µM,0,0
O=C(O)c1ccc2c(c1)C(=O)N(c1ccc([N+](=O)[O-])cn1)C2=O,0,0,0,-,0,0
O=C(NCCCO)/C(=C\c1ccco1)NC(=O)c1ccc(Br)o1,0,0,0,28µM,0,0
CCNC(=S)NNC(=O)c1ccccn1,3.2µM,0,25µM,0,0,0
CCOc1ccc(-c2nn[nH]n2)cc1OCC,0,0,0,?,0,0
CC(C)[C@H](NC(=O)[C@H](CCCCN)NC(=O)[C@@H](NC(=O)[C@@H]1CCCN1C(=O)[C@H](CCCN=C(N)N)NC(=O)[C@H](CCCN=C(N)N)NC(=O)[C@H](CCCCN)NC(=O)[C@H](CCCCN)NC(=O)CNC(=O)[C@@H](NC(=O)[C@@H]1CCCN1C(=O)[C@@H](N)CCCCN)C(C)C)C(C)C)C(=O)N[C@@H](Cc1ccc(O)cc1)C(=O)N1CCC[C@H]1C(=O)O,-,-,-,-,0,-
Cc1nnc(NC(=O)CSc2cn(CCNC(=O)c3ccccc3)c3ccccc23)s1,0,0,0,28µM,0,0
CCn1ccnc1CN(C)Cc1nc(-c2ccc(C(=O)OC)cc2)no1,0,0,0,?,0,0
CNC(=O)Cn1nc(-c2ccc(C)cc2)c2ccccc2c1=O,0,0,?,0,?,12µM
COc1ccc(-n2nc(C(=O)NCCCN3CCOCC3)c3ccccc3c2=O)c(OC)c1,0,0,56.2µM,0,?,21.2µM
CC(c1ccco1)N(C(=O)c1ccccc1F)c1ccccn1 (stereo not given),0,0,0,0,0,0
Clc1ccc(CN2CCc3c([nH]c4ccccc34)C2)cc1Cl,32µM,?,16µM,28µM,0,?
CCN(c1ccc(NC(=O)COC(=O)c2cccs2)cc1)C(C)C,?,?,44.7µM,11.2µM,0,0
COc1ccc(-c2ccc(NS(=O)(=O)c3ccc(C(C)=O)cc3)cc2)nn1,0,0,0,0,0,-
COc1cc(NC(=O)CSc2nnc3c(n2)[nH]c2ccc(OC)cc23)cc(OC)c1,-,0,0,-,0,-
O=C(NN(C(=O)C1CC1)c1nc2ccccc2s1)C1CC1,0,0,0,?,0,27µM
CC(/C=C/c1ccccc1F)=N\NC(=O)c1ccc(Cl)cc1,0,0,22.4µM,0[0.501 µM],?,5.32µM
